The source of these data is PubChem BioAssay (NCATS).

The nature of assay [1]: qHTS Assay for Identifying Gametocytocidal Compounds (AID 743244). Further: potency means the concentration at half of the fitted maximal effect.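 On max response: on the % scale 0 is the no-effect control and ±100 the full control effect; actives lower the fluorescent signal which means gametocytes are killed.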 As to conditions: P. falciparum 3D7 stage III-V gametocytes, alamarBlue, 72 h; max response: stronger effect = lower value. In a few lines:
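Late gametocytes (III–V), P. falciparum 3D7; 72 h drug, then 24 h alamarBlue; resazurin reduction read by fluorescence.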

A short description of assay [2]: qHTS assay for measurement of the activity of small molecule inhibitors on Zika virus induced Caspase-3 activity in human iPSC derived neural progenitor cells (hNPCs) (AID 1224857). Further: nearly all actives have a fitted effect of over 65% in size. Further: potency means the concentration at half of the fitted maximal effect. In a few lines:
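Caspase-3/7 induction by a 6-hour ZIKV infection was quantified with a luminescent Caspase-Glo 3/7 reagent incubated 30 minutes at room temperature. Compounds were preincubated with hNPCs for 1 hour; inhibition was calculated against uninfected and infected control wells.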
For orientation: qHTS replaces the single test concentration by a dilution series.

Assay [3] is described as follows: qHTS assay for measurement of the activity of small molecule inhibitors on Zika virus induced Caspase-3 activity in human astrocytoma cells (AID 1224859).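 Further: plate controls were ZIKV-infected untreated cells for no effect and uninfected cells for full effect.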 In a few lines: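 In SNB-19 cells plated at 250 cells/well and grown 16-20 h, compounds were applied 1 h before ZIKV (2 FFU/cell). Six hours later caspase-3/7 luminescence was recorded.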
In assay [4] the target is Atrial natriuretic peptide receptor 1 (Homo sapiens) (UniProt P16066). Kind of assay: Natriuretic polypeptide receptor (hNpr1) antagonism - Pilot screen (AID 1347049; calls by dose curve;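 further: HEK293 cells with hNpr1 and GloSensor cGMP luciferase stimulated by 0.1 nM hNppA; agonist-evoked cGMP luminescence read 20 min after hNppA addition; on the % scale 0 is the no-effect control and ±100 the full control effect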). In short, it runs like this: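 Cells expressing receptor plus cGMP biosensor are seeded and incubated overnight at 37C, then loaded with GloSensor reagent (2% final) at room temperature for 2 h. Library compounds go on for 30 min. A pre-read precedes agonist (hNppA, 0.1 nM final) and a 20-min readout.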

The target of assay [5] is Atrial natriuretic peptide receptor 2 (Homo sapiens) (UniProt P20594). The assay can be described thus: Natriuretic polypeptide receptor (hNpr2) antagonism - Pilot subtype selectivity assay (AID 1347050; calls by dose curve; further: potency means the concentration at half of the fitted maximal effect). In a few lines:
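Read-out: GloSensor luminescence (CCD imager), baseline vs post-stimulation. HEK293 cells expressing hNpr2; compounds pre-incubated 30-50 min at ambient temperature; hNppC 1 nM final, 20 min.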

The nature of assay [6]: NS1 protein of Zika virus - qHTS assay to identify small molecule inhibitors in human HEK 293 cells (AID 1347053).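 Further: plate controls were infected untreated cells for no effect and uninfected cells for full effect; nearly all actives have a fitted effect of over 55% in size.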 In short, it runs like this:
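Compound-treated (1 h pre-infection) HEK 293 cells infected with ZIKV MR766, MOI = 0.5; after 24 h at 37 C, NS1 read by TR-FRET; data normalized to uninfected and infected controls.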

Assay [7] can be described thus: Natriuretic polypeptide receptor (hNpr1) antagonism - Pilot counterscreen GloSensor control cell line (AID 1347045; calls by dose curve; further: on the % scale 0 is the no-effect control and ±100 the full control effect). In a few lines:
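The SNP-driven cGMP luminescence signal (50 uM, 20 min, room temperature) was measured in GloSensor HEK293 control cells. Compounds were tested as a LOPAC titration series and preincubated for 30-50 min.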
(Counterscreens check selectivity or assay interference.)

Assay [8] is described as follows: qHTS assay to identify small molecule inhibitors of chordoma cells - UCH-1 (AID 1259355). Further: on the % scale 0 is the no-effect control and ±100 the full control effect; nearly all actives have a fitted effect of over 55% in size. In short, it runs like this: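 A 48hr growth-inhibition format: each drug tested at 15 concentrations together with added auranofin, camptothecin, doxorubicin, rubitecan and topotecan, with cell viability quantified as CellTiter-Glo luminescence.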
Assay [9] in a line: qHTS assay to identify small molecule inhibitors of chordoma cells - UCH-2 (AID 1259356). Further: on the % scale 0 is the no-effect control and ±100 the full control effect.
Assay [10] in a line: P-glycoprotein substrates identified in KB-8-5-11 adenocarcinoma cell line, qHTS therapeutic library screen (AID 1346987). Further: on the % scale 0 is the no-effect control and ±100 the full control effect; nearly all actives have a fitted effect of over 65% in size. In short, it runs like this: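 Human cervical adenocarcinoma KB-8-5-11 cells, selected in colchicine to over-express P-gp and assayed without it, were exposed for 72 h to titrated compounds. An ATP-based luminescent viability signal gave AC50.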
The nature of assay [11]: qHTS profiling for inhibitors of Plasmodium falciparum (3D7) proliferation (AID 743322; call rule not given here;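 further: infected erythrocytes exposed to compound for 72 h before lysis; 100% = DMSO vehicle wells and 0% = 0.29 µM artemisinin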). To be noted: P. falciparum 3D7 proliferation; at 28.7 µM (top of the series). In short, it runs like this: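 Parasite DNA was quantified by SYBR Green I fluorescence (ex 485, em 535 nm) after overnight lysis in saponin/Triton buffer at room temperature. Cultures at 0.3% parasitemia and 2.5% hematocrit were first exposed to compound for 72 h at 37 C; signals were normalised to artemisinin (0.29 uM) and vehicle wells.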

Assay [12] is described as follows: qHTS profiling for inhibitors of Plasmodium falciparum (DD2) proliferation (AID 743323; call rule not given here). As to conditions: lower = more inhibition; at 28.7 µM (top of the series). In short, it runs like this: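 Parasite proliferation measured via DNA-dye fluorescence, as uninfected erythrocytes lack DNA. Cultures at 0.3% parasitemia and 2.5% hematocrit incubated 72 h with compound; signal scaled between vehicle and 0.29 uM artemisinin wells.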

Assay [13] can be described thus: qHTS assay for cell viability of the p53RE-bla HCT-116 cell line (AID 743292). Further: on the % scale 0 is the no-effect control and ±100 the full control effect; nearly all actives have a fitted effect of over 55% in size. In a few lines:
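Intracellular ATP of p53RE-bla HCT-116 cells measured by luciferase luminescence following 16 h compound incubation at 37 C; DMSO-only wells served as vehicle controls.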

The structures appear in SMILES notation. Several values for one entry are separate records, joined by “and”; a condition that tells them apart may be missing. Equal values may be shown once. Records with an inconclusive call do not appear. Activity calls are given as the source filed them. Unless noted, the call rests on the fitted dose curve; in most records, active means well fitted curve in the direction sought with a large enough effect; inconclusive means small, poorly fitted or top-dose-only effect, or another doubt; inactive means no such curve, though single readings can be large; an effect the other way counts as inactive or inconclusive.

Atrial natriuretic peptide receptor 1 (Homo sapiens), sequence (P16066 whole entry, looked up): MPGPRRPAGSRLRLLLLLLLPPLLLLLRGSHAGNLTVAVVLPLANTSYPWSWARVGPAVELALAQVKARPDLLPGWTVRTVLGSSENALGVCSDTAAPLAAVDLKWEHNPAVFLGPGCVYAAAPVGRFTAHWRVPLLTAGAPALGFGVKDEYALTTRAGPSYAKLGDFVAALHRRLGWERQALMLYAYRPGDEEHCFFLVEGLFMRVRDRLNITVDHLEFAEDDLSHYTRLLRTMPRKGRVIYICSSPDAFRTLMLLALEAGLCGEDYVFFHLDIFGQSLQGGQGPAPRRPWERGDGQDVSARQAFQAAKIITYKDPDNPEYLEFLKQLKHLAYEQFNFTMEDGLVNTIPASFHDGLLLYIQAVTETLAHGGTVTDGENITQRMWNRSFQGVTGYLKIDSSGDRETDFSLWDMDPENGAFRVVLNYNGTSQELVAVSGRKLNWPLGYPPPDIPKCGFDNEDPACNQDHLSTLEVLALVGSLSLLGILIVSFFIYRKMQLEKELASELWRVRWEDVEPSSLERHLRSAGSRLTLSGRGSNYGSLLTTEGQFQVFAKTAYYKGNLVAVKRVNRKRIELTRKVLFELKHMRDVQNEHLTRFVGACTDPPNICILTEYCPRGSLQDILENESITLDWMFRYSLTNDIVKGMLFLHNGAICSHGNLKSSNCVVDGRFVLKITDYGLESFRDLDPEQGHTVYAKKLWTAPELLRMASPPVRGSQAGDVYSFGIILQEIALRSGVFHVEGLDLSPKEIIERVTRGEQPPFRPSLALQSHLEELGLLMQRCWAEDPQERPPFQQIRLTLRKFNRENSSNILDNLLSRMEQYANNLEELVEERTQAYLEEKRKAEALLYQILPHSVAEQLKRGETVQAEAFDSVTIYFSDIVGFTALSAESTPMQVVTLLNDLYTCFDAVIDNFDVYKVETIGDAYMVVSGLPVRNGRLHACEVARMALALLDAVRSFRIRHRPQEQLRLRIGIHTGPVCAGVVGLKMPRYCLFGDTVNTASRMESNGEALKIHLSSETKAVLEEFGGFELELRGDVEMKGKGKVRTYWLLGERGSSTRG
Atrial natriuretic peptide receptor 2 (Homo sapiens), sequence (P20594 whole entry, looked up): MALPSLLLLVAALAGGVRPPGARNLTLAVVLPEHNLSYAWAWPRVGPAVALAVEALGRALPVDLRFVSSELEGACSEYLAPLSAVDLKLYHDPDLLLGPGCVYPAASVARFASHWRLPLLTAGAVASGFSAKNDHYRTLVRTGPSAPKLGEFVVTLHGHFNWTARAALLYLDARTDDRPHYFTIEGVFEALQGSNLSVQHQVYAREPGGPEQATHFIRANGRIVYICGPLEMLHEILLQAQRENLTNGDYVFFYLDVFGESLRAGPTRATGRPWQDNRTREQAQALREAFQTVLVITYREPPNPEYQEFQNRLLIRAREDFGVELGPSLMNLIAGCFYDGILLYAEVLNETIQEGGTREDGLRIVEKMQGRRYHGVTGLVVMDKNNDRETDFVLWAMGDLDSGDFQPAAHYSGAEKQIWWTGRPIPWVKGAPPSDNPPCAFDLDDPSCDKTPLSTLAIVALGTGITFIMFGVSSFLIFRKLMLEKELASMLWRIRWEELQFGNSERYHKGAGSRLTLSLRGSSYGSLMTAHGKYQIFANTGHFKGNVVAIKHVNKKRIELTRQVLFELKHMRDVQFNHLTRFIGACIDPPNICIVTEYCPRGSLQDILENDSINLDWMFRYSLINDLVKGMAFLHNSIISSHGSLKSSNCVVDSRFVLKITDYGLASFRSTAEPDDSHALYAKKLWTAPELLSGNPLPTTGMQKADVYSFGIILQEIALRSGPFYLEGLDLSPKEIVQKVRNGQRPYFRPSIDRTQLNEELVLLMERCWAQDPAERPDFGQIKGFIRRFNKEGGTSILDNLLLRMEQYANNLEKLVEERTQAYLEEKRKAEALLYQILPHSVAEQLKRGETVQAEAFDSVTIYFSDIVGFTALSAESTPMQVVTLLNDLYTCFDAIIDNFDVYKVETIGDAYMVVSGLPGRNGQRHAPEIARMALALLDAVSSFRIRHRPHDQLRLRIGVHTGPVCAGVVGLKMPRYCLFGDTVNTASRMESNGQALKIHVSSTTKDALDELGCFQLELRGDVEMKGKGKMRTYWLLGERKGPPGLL

As for `N[C@@H](Cn1oc(=O)[nH]c1=O)C(=O)O`, the max response in assay [1] is 11.5% (inactive). Besides, the Potency entry in assay [2], in [4] and in assay [5] was “inactive” in each case. Also, the molecule was called inactive in assay [3] and in [6].

As for `CN1CC[C@@]2(C)c3cc(OC(=O)Nc4ccccc4)ccc3N(C)[C@@H]12`, the Potency in assay [1] was 1.12 µM (active); in assay [2], 10 µM (active). Further, the Potency entry in assay [7], in assay [4] and in assay [5] was “inactive” throughout. Also, the result in assay [6] was inactive.

In the case of `CCCN(CCC)C1Cc2cc(OC)c(OC)cc2C1`, the max response in [1] is 13.4% (inactive). Further, the Potency result in assay [2], in assay [7] and in assay [5] was “inactive” throughout. In addition, the molecule was called inactive in assay [3] and in [6].

`O=P(O)(O)C(Cl)(Cl)P(=O)(O)O`: in assay [1], the max response is -3.79% (inactive) and -4.92% (inactive). For the same molecule, the Potency entry in assay [2], in [8], in [9] and in [10] was “inactive” in each case.

Consider `C[C@H](N)CN1CCc2ccc(Br)cc21`, for which the Potency in assay [1] was 7.43 µM (active). Besides, in [11], the remaining parasite growth % (stronger effect = lower value) was 99.2%. The activity, percent of control in assay [12] amounted to 24.2%. Moreover, the Potency entry in [2], in assay [7] and in assay [5] was “inactive” each time. Besides, the call in [3] and in assay [6] was inactive.

`O=C1C=CC(=O)C=C1`: the Potency entry in assay [13], in assay [2], in assay [4] and in [5] was “inactive” in each case. In addition, the result in assay [3] and in assay [6] was inactive.

For the molecule `CCCCCCCCCCCCCC(=O)O[C@@H]1[C@@H](C)[C@@]2(O)[C@@H](C=C(CO)C[C@@]3(O)C(=O)C(C)=C[C@@H]23)C2C(C)(C)[C@@]21OC(C)=O` (some centres undefined), the max response in assay [1] was -2.77% (inactive). The Potency result in [2] and in [7] was “inactive” each time. For the same molecule, the outcome in [3] was inactive. Also, the Potency in assay [5] was 0.0066 µM (active).

Turning to `N[C@@]1(C(=O)O)CC[C@@H](C(=O)O)C1`, the max response in [1] is 13.5% (inactive). In addition, the Potency result in assay [2], in assay [7] and in assay [5] was “inactive” in each case. For the same molecule, the call in [3] and in [6] was inactive.

In the case of `C=CCN1C[C@@H](C)N([C@H](c2ccc(C(=O)N(CC)CC)cc2)c2cccc(OC)c2)C[C@@H]1C`, the Potency entry in assay [2], in assay [4] and in [5] was “inactive” in each case. Moreover, the molecule was called inactive in assay [3].

Take `Oc1ccc2c3c1O[C@H]1c4oc5ccccc5c4C[C@@]4(O)C(C2)N(CC2CC2)CCC314` (some centres undefined): the Potency entry in assay [2], in assay [4] and in assay [5] was “inactive” each time. In addition, the result in assay [3] was inactive.

In the case of `C[N+]1(C)CCc2cc3c(cc2[C@H]1[C@@H]1OC(=O)c2c1ccc1c2OCO1)OCO3`, the max response in assay [1] is 19.2% (inactive). The Potency entry in [2], in assay [4] and in assay [5] was “inactive” throughout. Besides, the result in [3] and in assay [6] was inactive.

Regarding `CO[C@H]1CC=C2CCN3CCC4=C(CC(=O)OC4)[C@]23C1`, in assay [1], the max response is -3.4% (inactive). In addition, the Potency entry in assay [2], in assay [4] and in assay [5] was “inactive” each time. Moreover, the outcome in assay [3] and in assay [6] was inactive.

As to `CC(C)(C)OC(=O)NC1[C@H]2CNC[C@@H]12` (some centres undefined), the Potency entry in assay [2] is “inactive”. In assay [6], the outcome was inactive.

`CN1CCC[C@@H]1Cc1c[nH]c2ccc(Nc3ncccc3[N+](=O)[O-])cc12`: the Potency entry in assay [2] and in assay [10] was “inactive” throughout. Moreover, the molecule was called inactive in assay [6].

Consider `C=CCN1CCC23c4c5ccc(O)c4O[C@H]2C(=O)CC[C@@]3(O)C1C5` (some centres undefined), for which the max response in assay [1] is 7.07% (inactive). The Potency result in assay [2], in [4] and in assay [5] was “inactive” each time. For the same molecule, the molecule was called inactive in assay [3] and in assay [6].
